# Laboratory results as given in a collection of fitness landscapes (doi:10.1126/science.1257360).
# The full ranking holds about 140,000 sequences; the median of “enrichment ratio after two sorts for PhoP signalling” is about 0, and the highest 2% start at about 11. What follows is part of a selection rich in the highest values, with near analogues and random picks from the rest.
# B1: PhoQ; a variant is named by its letters at X, in order, P23837 (parent)
# chain: MKKLLRLFFPLSLRVRFLLATAAVVLVLSLAYGMVALIGYSVSFDKTTFRLLRGESNLFYTLAKWENNKLHVELPENIDKQSPTMTLIYDENGQLLWAQRDVPWLMKMIQPDWLKSNGFHEIEADVNDTSLLLSGDHSIQQQLQEVREDDDDAEMTHSVAVNVYPATSRMPKLTIVVVDTIPVELKSSYMVWSWFIYVLSANLLLVIPLLWVAAWWSLRPIEALAKEVRELEEHNRELLNPATTRELTSLVRNLNRLLKSERERYDKYRTTLTDLTHSLKTPLXXLQXXLRSLRSEKMSVSDAEPVMLEQISRISQQIGYYLHRASMRGGTLLSRELHPVAPLLDNLTSALNKVYQRKGVNISLDISPEISFVGEQNDFVEVMGNVLDNACKYCLEFVEISARQTDEHLYIVVEDDGPGIPLSKREVIFDRGQRVDTLRPGQGVGLAVAREITEQYEGKIVAGESMLGGARMEVIFGRQHSAPKDE
# Variants of: B1
# Test: enrichment ratio after two sorts for PhoP signalling (ratio (wild type AVST 3.29)); higher = more functional
# Settings: with PhoP (E. coli)
row,Variant,enrichment ratio
1,TAWE,24.5
2,KACM,≤ 0.25
3,TAVM,2.01
4,NAWE,≤ 0.25
5,KANA,≤ 0.25
6,KAWE,≤ 0.25
7,TANA,15.9
8,QGRI,≤ 0.25
9,SQSD,≤ 0.25
10,AVQG,≤ 0.25
11,ICYL,≤ 0.25
12,MLLM,7.62
13,DQQR,≤ 0.25
14,KFML,≤ 0.25
15,GDAW,≤ 0.25
16,HFFI,≤ 0.25
17,RKHF,≤ 0.25
18,WQPT,≤ 0.25
19,ALSQ,16.2
20,CISQ,55.8
21,VLSQ,≤ 0.25
22,NISQ,≤ 0.25
23,RISQ,≤ 0.25
24,TTSQ,16.8
25,AHSQ,≤ 0.25
26,KQSQ,≤ 0.25

row,Variant,enrichment ratio
1,ALSK,2.03
2,ADSQ,≤ 0.25
3,AKSQ,20.1
4,YTSQ,≤ 0.25
5,TLEP,≤ 0.25
6,DVCT,≤ 0.25
7,TMFF,≤ 0.25
8,WISQ,≤ 0.25
9,GTSQ,5.69
10,ATSK,4.37
11,VHSQ,≤ 0.25
12,ATSQ,11.6
13,AISQ,15.6
14,GRRA,≤ 0.25
15,KANK,≤ 0.25
16,LHPY,≤ 0.25
17,YEKR,≤ 0.25
18,IVLL,1.17
19,SRSV,≤ 0.25
20,TSSV,20
21,SDSV,5.55
22,KSTA,≤ 0.25
23,SQSV,11.9
24,SGSV,12.1
25,SPTA,≤ 0.25
26,NSSV,≤ 0.25

row,Variant,enrichment ratio
1,SGWR,≤ 0.25
2,TVTA,19.9
3,SGDW,≤ 0.25
4,KSSV,≤ 0.25
5,VCWY,≤ 0.25
6,PCPR,≤ 0.25
7,KLGA,≤ 0.25
8,AKGF,≤ 0.25
9,EKFN,≤ 0.25
10,AGVG,1.3
11,IANT,≤ 0.25
12,TQSV,20.7
13,SLSV,7.73
14,NVSV,≤ 0.25
15,SCSV,9.38
16,SISV,11.6
17,LLSV,≤ 0.25
18,LASV,≤ 0.25
19,SESV,16.9
20,KYSV,≤ 0.25
21,TLSV,16.7
22,VLSV,≤ 0.25
23,DDSV,≤ 0.25
24,EDTD,≤ 0.25
25,RDHH,≤ 0.25
26,GWHV,≤ 0.25

row,Variant,enrichment ratio
1,YFPW,≤ 0.25
2,LVPS,≤ 0.25
3,NTCA,≤ 0.25
4,HTEF,≤ 0.25
5,LAEC,≤ 0.25
6,IDHP,≤ 0.25
7,HCSV,≤ 0.25
8,WPTS,≤ 0.25
9,KMSV,≤ 0.25
10,TVSV,14.9
11,KASV,≤ 0.25
12,DMSV,≤ 0.25
13,WPTD,≤ 0.25
14,SPSV,≤ 0.25
15,TASV,17.9
16,WPTA,14.3
17,TMSV,16.5
18,NASV,≤ 0.25
19,VEEC,≤ 0.25
20,ITEG,0.328
21,RMAH,≤ 0.25
22,NGEP,≤ 0.25
23,ATVR,4.36
24,QILH,≤ 0.25
25,MNDG,≤ 0.25
26,GVPD,≤ 0.25

row,Variant,enrichment ratio
1,VQKT,≤ 0.25
2,RQKC,≤ 0.25
3,HSFA,≤ 0.25
4,ICYS,≤ 0.25
5,FLCS,≤ 0.25
6,TMVF,≤ 0.25
7,HKMC,≤ 0.25
8,TKMC,77.6
9,HIMC,48.5
10,TGMC,31.9
11,RGMC,≤ 0.25
12,GGMC,≤ 0.25
13,ATMC,11.2
14,HFMC,≤ 0.25
15,HRMC,≤ 0.25
16,ASMC,12.1
17,NSMC,≤ 0.25
18,PTMC,≤ 0.25
19,AARL,≤ 0.25
20,DMIF,≤ 0.25
21,NGMC,≤ 0.25
22,TRMC,2.53
23,HGMC,13.3
24,KFMC,≤ 0.25
25,PFMC,≤ 0.25
26,TFMC,16.5

row,Variant,enrichment ratio
1,KSMC,≤ 0.25
2,FSMC,16.1
3,SGMC,12.8
4,FCMC,≤ 0.25
5,SGFC,≤ 0.25
6,TIMC,9
7,KDFY,≤ 0.25
8,EPYY,≤ 0.25
9,FDYI,≤ 0.25
10,QVCS,≤ 0.25
11,LEAV,≤ 0.25
12,REVC,≤ 0.25
13,FGTK,≤ 0.25
14,RCMC,≤ 0.25
15,HKMM,≤ 0.25
16,ANRA,≤ 0.25
17,ANRM,≤ 0.25
18,ACMM,14.1
19,MEMM,0.38
20,AVMM,52.7
21,ANMM,32.7
22,TVMM,0.563
23,FVMM,8.76
24,TKMM,31.6
